HSF1 inh: HSF1 inhibitors in luciferase reporter cells, primary screen, cell-based, NIH3T3, luminescence | NIH3T3-HGL HSE-luciferase, MG132-induced, luminescence 8 h; active compounds read low | activity change, negative = inhibition, % at 7.5 µM (by protocol) | hit rate 0.77% among 300,000 | AID 2098, 2009;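 active means more than half of replicate wells show activity change below -50%, luminescence cut by over half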;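 further: luciferase reports HSF-1 transcriptional activity via heat shock element; 0% = median of DMSO wells and -100% = zero luminescence signal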
HSP90 refold inh: HSP90 inhibitors, primary screen, cell lysate, luminescence | inhibition, % at 5.6 µM | Heat shock protein HSP 90 (rabbit reticulocyte lysate; luciferase refolding) | hit rate 0.91% among 290,000 | Rabbit reticulocyte lysate, luciferase refolding luminescence, 3 h;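 active means inhibition above the screen-wide mean plus 3 SD, computed separately per campaign, cut at about 16% in these data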;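 further: 0% = DMSO wells and 100% = 60 µM geldanamycin wells; inhibitors lower the luminescence because luciferase stays unfolded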
LMP1 NFkB inh: EBV LMP1-driven NF-kappaB luciferase reporter inhibitors, primary screen, cell-based, luminescence, single point; LMP1-induced NF-kappaB luciferase reporter cells; inhibition, % at 12.5 µM; AID 504558, 2011; hit rate 0.69% among 350,000; in the data active means inhibition above about 41%;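 further: 0% = neutral control wells and 100% = reference inhibitor control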
TROY NFkB inh: inhibitors of TROY-driven NF-kB signaling, primary screen, Q293 LMP1-TROYcd cells, NF-kB luciferase, uHTS; inhibition, % at 10 µM; Q293 LMP1-TROYcd NF-kB luciferase reporter, 4 h; hit rate 0.98% among 360,000;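 active means compounds whose plate-normalised and pattern-corrected inhibition of the luciferase reporter signal at the single screening dose is 50% or more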
HSF1 activator: HSF-1 activators, primary screen, NIH3T3-HGL cells, MG132 stress, luminescence, single point; NIH3T3-HGL HSF-1 luciferase reporter, 8 h; 100% = twice DMSO control signal; activation, % at 9 µM; hit rate 1.7% among 300,000;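 active means mean replicate activation of at least 50% with a set share of replicates each reaching 50%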;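 further: 0% = median of the neutral control wells and 100% = twice that signal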
TWEAK-Fn14 inh: inhibitors of TWEAK-Fn14 signaling, primary screen, luciferase reporter cells, uHTS. TWEAK-stimulated Fn14 reporter cells, luciferase luminescence, 8 h. inhibition, % at 10 µM. hit rate 2% among 360,000. AID 1159606, 2016; in the data active means inhibition above about 50%
Starred values were filed as active, the others as inactive. Shown are actives, neighbours in structure and some others; about 4.7% of the full set was active somewhere.

Results for c1ccc2c(C3=NNC(=NC4CCCCC4)SC3)c[nH]c2c1 ?
HSF1 inh: 12.6; HSP90 refold inh: 7.9; LMP1 NFkB inh: 9.8; TROY NFkB inh: -18.7; HSF1 activator: 18.1; TWEAK-Fn14 inh: -38.9

Results for O=[N+]([O-])c1cccc(CON=Cc2cc(Cl)ccc2O)c1 ?
LMP1 NFkB inh: -3.3; TROY NFkB inh: -23.7; TWEAK-Fn14 inh: -12.4

What do the screens show for `Cc1cc(-c2ccccc2)nc(N/N=C/c2ccc(O)cc2)n1`?
LMP1 NFkB inh: 0.0; TROY NFkB inh: -17.8; TWEAK-Fn14 inh: 16.1

How did COc1cccc(NC(=O)C2(C)CCN2C(=O)CC2CCCC2)c1 (stereo not given) do in these assays?
TROY NFkB inh: -6.2; TWEAK-Fn14 inh: 26.1

How did Cc1oc(=O)c(NC(=O)c2ccccc2)cc1C(=O)c1ccccc1 do in these assays?
HSF1 inh: 79.4; HSP90 refold inh: -1.2; LMP1 NFkB inh: -65.9; TROY NFkB inh: -43.0; HSF1 activator: 121.4*; TWEAK-Fn14 inh: -8.6

Results for O=C1CC(/C=C/c2ccccc2)=Nc2ccccc2N1 ?
HSF1 inh: -1.2; HSP90 refold inh: 0.6; LMP1 NFkB inh: -15.6; TROY NFkB inh: -11.3; HSF1 activator: 16.8; TWEAK-Fn14 inh: 5.1

What do the screens show for `Cc1ccc(NC(=O)CN(C)C2CCCCC2)cc1Cl`?
HSF1 inh: -81.7*; HSP90 refold inh: 0.6; LMP1 NFkB inh: -10.6; TROY NFkB inh: 16.2; HSF1 activator: -84.4; TWEAK-Fn14 inh: -28.2

How did Cc1ccc(-n2c(SCC(=O)N3CCCC3)nc3c(c2=O)SCC3)cc1 do in these assays?
HSF1 inh: -2.5; HSP90 refold inh: 1.5; HSF1 activator: -7.3

Results for COc1ccc(NC(=O)C[C@H]2C(=O)N(CCc3ccccc3)C[C@@H]2c2ccc(OC)cc2)cc1 ?
LMP1 NFkB inh: 43.9*; TROY NFkB inh: -13.8; TWEAK-Fn14 inh: -2.0

How did COc1ccc(C(=O)NCC(=O)OCC(=O)NCCC2=CCCCC2)cc1 do in these assays?
HSF1 inh: -5.5; HSP90 refold inh: -0.3; LMP1 NFkB inh: -9.6; TROY NFkB inh: -8.6; HSF1 activator: -8.4; TWEAK-Fn14 inh: -2.4

What do the screens show for `CCCC(=O)N1CCC1(C)C(=O)Nc1scc(C)c1C#N` (stereo not given)?
TROY NFkB inh: 5.1; TWEAK-Fn14 inh: -2.3

How did O=C(Cn1nnc(-c2ccc(F)cc2)n1)NC(=O)NC1CCCCC1 do in these assays?
LMP1 NFkB inh: -3.2; TROY NFkB inh: 7.1; TWEAK-Fn14 inh: -24.0

What do the screens show for `COc1ccc(C(=O)O/N=C(\N)c2cccc(C)c2)cc1OC`?
HSF1 inh: 20.6; HSP90 refold inh: -4.4; LMP1 NFkB inh: -22.7; TROY NFkB inh: -69.0; HSF1 activator: 35.0; TWEAK-Fn14 inh: -12.4

Results for CC1(c2nc3ccccc3[nH]2)c2ccccc2C(=O)N1C1CC1 (stereo not given) ?
TROY NFkB inh: -9.1; TWEAK-Fn14 inh: -13.9

How did Cc1cccc(CNS(=O)(=O)c2ccc(-c3ccc(=O)[nH]n3)s2)c1 do in these assays?
HSF1 inh: -3.1; HSP90 refold inh: 0.8; LMP1 NFkB inh: 5.5; TROY NFkB inh: 8.5; HSF1 activator: -10.3; TWEAK-Fn14 inh: -21.0

Results for CCc1nc2ccc(C(=O)NCCCN3CCCC3=O)cn2c1N(C)C(=O)Nc1ccccc1OC ?
TROY NFkB inh: -5.7; TWEAK-Fn14 inh: -2.4

How did O=C(Nc1ccc(Cl)cc1)Nc1csc([N+](=O)[O-])c1 do in these assays?
HSF1 inh: 62.8; HSP90 refold inh: 1.1; TROY NFkB inh: 41.5; HSF1 activator: 84.3*; TWEAK-Fn14 inh: 66.8*

What do the screens show for `C/C(CC(=O)Nc1ccc(N(C)C)cc1)=N\NC(=O)c1ccccn1`?
HSP90 refold inh: 1.8; LMP1 NFkB inh: -2.4; TROY NFkB inh: -4.5; TWEAK-Fn14 inh: -10.2

What do the screens show for `Cc1cccc(N2C(=O)CC(N3CCC(c4nc5ccccc5[nH]4)CC3)C2=O)c1` (stereo not given)?
HSF1 inh: -3.4; HSP90 refold inh: 4.4; LMP1 NFkB inh: -0.4; TROY NFkB inh: -1.3; HSF1 activator: -6.1; TWEAK-Fn14 inh: 4.6

What do the screens show for `COc1ccc(CNC(=O)C(c2ccc(C)cc2)N(Cc2cccs2)C(=O)c2ccc3c(c2)OCCO3)cc1` (stereo not given)?
HSF1 inh: -39.5; HSP90 refold inh: 7.3; LMP1 NFkB inh: 23.9; TROY NFkB inh: 10.4; HSF1 activator: -49.8; TWEAK-Fn14 inh: 46.3

How did CCc1ccc(NCc2nc3ccccc3c(=O)[nH]2)cc1 do in these assays?
HSF1 inh: 15.4; HSP90 refold inh: 2.2; LMP1 NFkB inh: -41.2; TROY NFkB inh: 67.1*; HSF1 activator: 23.0; TWEAK-Fn14 inh: 29.6

What do the screens show for `COc1cc(NC(=O)CNc2cccc(S(=O)(=O)N3CCOCC3)c2)cc(OC)c1`?
LMP1 NFkB inh: 3.3; TROY NFkB inh: 77.7*; TWEAK-Fn14 inh: 8.4

How did Cn1c(=O)c(C(=O)Nc2ccccn2)c(O)c2ccccc21 do in these assays?
HSF1 inh: 19.1; HSP90 refold inh: -0.8; LMP1 NFkB inh: -7.4; TROY NFkB inh: 30.1; HSF1 activator: 49.7; TWEAK-Fn14 inh: 56.3*

What do the screens show for `Cc1cc2sc3ccc(C#CC4(O)CCCCC4)cc3c(=O)c2cc1C`?
HSF1 inh: -90.3*; LMP1 NFkB inh: 77.6*; TROY NFkB inh: 89.6*; HSF1 activator: -92.7; TWEAK-Fn14 inh: 106.3*

What do the screens show for `COc1ccc(Cc2nc3ccc(C(=O)NCCc4ccncc4)cc3o2)cc1OC`?
HSF1 inh: 2.2; HSP90 refold inh: -2.8; LMP1 NFkB inh: 12.1; TROY NFkB inh: -0.3; HSF1 activator: -0.7; TWEAK-Fn14 inh: 9.5

Results for O=C(Oc1ccc(NC2=NS(=O)(=O)c3ccccc32)cc1)c1cccnc1 ?
HSF1 inh: 16.3; HSP90 refold inh: 4.0; LMP1 NFkB inh: -2.7; TROY NFkB inh: -10.4; HSF1 activator: 52.5*; TWEAK-Fn14 inh: 4.2

What do the screens show for `COc1ccc(N=Cc2ccc[nH]2)cc1`?
HSF1 inh: -62.5*; HSP90 refold inh: 0.6; LMP1 NFkB inh: -31.6; TROY NFkB inh: 63.2*; HSF1 activator: -65.6; TWEAK-Fn14 inh: 86.6*

Results for CC(=Nc1ccccc1)C1=C(O)CCCC1=O ?
HSF1 inh: 9.5; HSP90 refold inh: 3.0; LMP1 NFkB inh: 2.7; TROY NFkB inh: 5.7; HSF1 activator: 62.7*; TWEAK-Fn14 inh: -12.0

How did COC(=O)c1cc(=O)n(Cc2cccs2)c(=Nc2ccc(F)cc2)s1 do in these assays?
HSF1 inh: 45.1; HSP90 refold inh: 4.3; LMP1 NFkB inh: 0.5; TROY NFkB inh: 3.8; HSF1 activator: 52.1*; TWEAK-Fn14 inh: 55.5*

What do the screens show for `CC1CCN(C(=O)C2CCC(CNS(=O)(=O)c3ccc4c(c3)C(C)(C)C(=O)N4C)CC2)CC1` (stereo not given)?
TROY NFkB inh: -2.7; TWEAK-Fn14 inh: 11.4
